Assay results published in PubChem BioAssay.
Several values for one entry are separate records, joined by “and”; a condition that tells them apart may be missing. Identical values can stand only once. Activity calls are given as the source filed them.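 The calls were made as follows, unless noted: active = thallium flux through the channel raised or lowered by more than 3 SD from vehicle-only wells, actives on both sides; inactive = the rest.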

How the values were obtained:
[1] = P. berghei load reduction in hepatocytes – cell-based, HepG2, luciferase luminescence, HepG2 viability, primary screen (AID 624349; in the data active = parasite load remaining mostly below about 12%, no sharp cut-off; inactive = mostly above about 10%;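 also: 100% = mean of DMSO negative control wells on the same plate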); settings: P. berghei liver stage in HepG2, luciferase luminescence, concentration not given here; parasite load remaining: stronger effect = lower value; viability: measured here: HepG2 viability without parasites
[2] = signal quenchers or enhancers, Cy5 substrate/SSB – biochemical, NIH Clinical Collection, E. coli SSB, artefact control for HCV NS3 helicase inhibitor project (AID 743268; call rule not given here); settings: Cy5-oligo bound E. coli SSB, fluorescence interference
[3] = tested on: Hepatitis C virus NS3 helicase; assay: blockers of NS3h binding to DNA – biochemical, fluorescence polarization, NIH Clinical Collection, primary screen (AID 743270; call rule not given here); settings: NS3 helicase binding to Cy5-dT15 DNA, stronger effect = higher value, concentration not given here
[4] = target: Single-stranded DNA-binding protein (Escherichia coli (strain K12)) (UniProt P0AGE0); assay: SSB-ssDNA binding inhibitors – biochemical, fluorescence polarization, NIH Clinical Collection, counter-screen for HCV NS3 helicase inhibitor project (AID 743271; in the data active = inhibition above about 28%); settings: E. coli SSB-DNA binding, stronger effect = higher value, concentration not given here
[5] = compounds distorting NS3 helicase fluorescence signal – biochemical, NIH Clinical Collection, artefact control for HCV NS3 helicase inhibitor project (AID 743272; call rule not given here;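 also: HCV NS3 helicase with a Cy5 labelled single stranded DNA probe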); settings: fluorescence interference counterscreen, HCV NS3 helicase assay; stronger effect = lower value
[6] = viability loss with induced miR-34 in A549 – imaging, A549 dox-inducible miR-34, nuclei and caspase counts, primary screen (AID 1347080;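 active = compounds whose cell count with miR-34 switched on is under 0.7 times the count with it off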); settings: A549 miR-34 inducible, Hoechst nuclei count, 48 h
[7] = galactose survival enhancers in mitochondrial complex I cybrids – cell-based, galactose medium, ATP luminescence, primary screen (AID 1645843;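 active = z-score of at least 1.8 in each of two replicates, scored against plate mean and spread of sample wells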;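 also: positive z means more ATP and so rescue of galactose-driven cybrid death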); settings: complex I mutant cybrid cells, 72 h, stronger effect = higher value
F380Y = assay: BK channel mutant inhibitors and activators – cell-based, U2OS BacMam, thallium flux, beta subunits, selectivity assay, profiling panel (AID 1259406); settings: U2OS BacMam BK variants, at 30 µM;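 also: initial slope of Thallos dye fluorescence rise after thallium is added; log ratio against the mean of 0.3% DMSO vehicle wells on the same plate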
F380Y/beta1 = assay: as above; settings: U2OS BacMam BK variants, at 30 µM
F380Y/beta2Delta = assay: as above; settings: U2OS BacMam BK variants, at 30 µM
F380Y/beta4 = assay: as above; settings: U2OS BacMam BK variants, at 30 µM
[8] = target: Calcium-activated potassium channel subunit alpha-1 (Homo sapiens) + Leucine-rich repeat-containing protein 26 (Homo sapiens) (UniProt Q12791+Q2I0M4); assay: as above; settings: U2OS BacMam BK variants, F380Y/Slo1WT/gamma1, at 30 µM
Chain of Calcium-activated potassium channel subunit alpha-1 (Homo sapiens) + Leucine-rich repeat-containing protein 26 (Homo sapiens) (Q2I0M4 whole entry, looked up, one chain of several): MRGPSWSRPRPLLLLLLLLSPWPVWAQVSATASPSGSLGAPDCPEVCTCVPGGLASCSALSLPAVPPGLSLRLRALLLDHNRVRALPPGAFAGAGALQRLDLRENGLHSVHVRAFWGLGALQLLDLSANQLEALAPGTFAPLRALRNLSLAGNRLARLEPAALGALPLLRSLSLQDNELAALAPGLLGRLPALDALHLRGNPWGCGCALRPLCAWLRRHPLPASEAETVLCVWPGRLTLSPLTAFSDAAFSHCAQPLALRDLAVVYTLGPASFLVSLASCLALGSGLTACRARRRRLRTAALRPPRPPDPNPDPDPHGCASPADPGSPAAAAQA

R275C = assay: as above; settings: U2OS BacMam BK variants, at 30 µM
R275C/beta1 = assay: as above; settings: U2OS BacMam BK variants, at 30 µM
R275C/beta2Delta = assay: as above; settings: U2OS BacMam BK variants, at 30 µM
R275C/beta4 = assay: as above; settings: U2OS BacMam BK variants, at 30 µM
R275C/Slo1WT/beta2 = assay: as above; settings: U2OS BacMam BK variants, at 30 µM
[9] = tested on: Neuropilin-2 / VEGF-C interaction (human); assay: small molecules blocking Neuropilin-2/VEGF-C interaction – biochemical, microplate binding format, z-score (AID 743281; call rule not given here); settings: microplate NRP2/VEGF-C binding assay; stronger effect = lower value
[10] = modulation of C. elegans fzo-1 (AID 1259413; call rule not given here;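 also: fzo-1 mutant C. elegans worms in liquid wells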); settings: C. elegans fzo-1 modulator screen, mean read-out; stronger effect = higher value
[11] = MELAS cybrid and Rieske KO viability enhancers – cell-based, MELAS cybrids, Rieske KO mouse fibroblasts, CellTiter-Glo, primary screen (AID 1508586;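 active = mean z-score across replicates of 1.96 or higher in either the MELAS or the Rieske mutant cell line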;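 also: z relative to plate mean and SD of compound and empty wells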); settings: low glucose
[12] = stronger effect = lower value, cell number ratio, induced over uninduced
[13] = measured here: relative caspase fold change +Dox/-Dox
[14] = measured here: total cells with miR-34 induction, stronger effect = lower value
[15] = measured here: total cells without miR-34 induction

O=C1N=C(O)CN1N=Cc1ccc(-c2ccc([N+](=O)[O-])cc2)o1
83.3%: viability [1]
active: log fold change Tl+ flux (F380Y/beta1) 0.16
7540: cell count [6, 15]
1.68: fold change [6, 13]
inactive: parasite load remaining [1] 10.7% | fluorescence ratio [2] 1.04 | inhibition [3] 0.45% | inhibition [4] 7.91% | fluorescence ratio [5] 0.97 | fold change [6, 12] 0.951 | z-score [7] -0.1 | log fold change Tl+ flux (F380Y) 0.0284 | log fold change Tl+ flux (F380Y/beta2Delta) 0.0246 | log fold change Tl+ flux (F380Y/beta4) -0.0396 | log fold change Tl+ flux [8] 0.0789 | log fold change Tl+ flux (R275C) 0.0615 | log fold change Tl+ flux (R275C/beta1) 0.0553 | log fold change Tl+ flux (R275C/beta2Delta) 0.0141 | log fold change Tl+ flux (R275C/beta4) 0.0532 | log fold change Tl+ flux (R275C/Slo1WT/beta2) 0.0367
7170: cell count [6, 14]

Nc1nc(Cl)nc2c1ncn2[C@@H]1O[C@H](CO)[C@@H](O)[C@H]1O
40.5%: viability [1]
inactive: parasite load remaining [1] 214% | fluorescence ratio [2] 1 | inhibition [3] 5.15% | inhibition [4] 7.6% | fluorescence ratio [5] 1 | z-score [9] 0.198 | mean signal [10] 269 | log fold change Tl+ flux (F380Y) -0.00984 | log fold change Tl+ flux (F380Y/beta1) -0.0372 | log fold change Tl+ flux (F380Y/beta2Delta) -0.0171 | log fold change Tl+ flux (F380Y/beta4) -0.000976 | log fold change Tl+ flux [8] -0.026 | log fold change Tl+ flux (R275C) 0.0386 | log fold change Tl+ flux (R275C/beta1) -0.0185 | log fold change Tl+ flux (R275C/beta2Delta) -0.0141 | log fold change Tl+ flux (R275C/beta4) 0.0509 | log fold change Tl+ flux (R275C/Slo1WT/beta2) -0.00662

CCC1=C[C@H]2CN(C1)Cc1c([nH]c3ccccc13)[C@@](C(=O)OC)(c1cc3c(cc1OC)N(C)[C@H]1[C@@](O)(C(=O)OC)[C@H](OC(C)=O)[C@]4(CC)C=CCN5CC[C@]31[C@@H]54)C2
76.8%: viability [1]
inactive: parasite load remaining [1] 32.2% | inhibition [3] -1.98% | inhibition [4] 9.91% | z-score [9] 1.48 | mean signal [10] 244 | log fold change Tl+ flux (F380Y) 0.0913 | log fold change Tl+ flux (F380Y/beta1) 0.0236 | log fold change Tl+ flux (F380Y/beta2Delta) 0.0207 | log fold change Tl+ flux (F380Y/beta4) 0.0427 | log fold change Tl+ flux [8] -0.0112 | log fold change Tl+ flux (R275C/beta1) 0.0456 | log fold change Tl+ flux (R275C/beta2Delta) 0.0329 | log fold change Tl+ flux (R275C/beta4) 0.0723
active: fluorescence ratio [2] 0.8 | fluorescence ratio [5] 0.78 | log fold change Tl+ flux (R275C) -0.149 | log fold change Tl+ flux (R275C/Slo1WT/beta2) 0.104

COc1cc(/C=C/c2ccc(O)cc2)cc(OC)c1
active: log fold change Tl+ flux (F380Y) -1.03 | log fold change Tl+ flux (F380Y/beta1) -0.986 | log fold change Tl+ flux (F380Y/beta2Delta) -1.01 | log fold change Tl+ flux (F380Y/beta4) -0.813 | log fold change Tl+ flux [8] -0.744 | log fold change Tl+ flux (R275C) -0.927 | log fold change Tl+ flux (R275C/beta1) -0.11 | log fold change Tl+ flux (R275C/Slo1WT/beta2) -0.108
inactive: parasite load remaining [1] 117% | fluorescence ratio [2] 0.96 | inhibition [3] 5.94% | inhibition [4] 9.14% | fluorescence ratio [5] 0.99 | z-score [9] -1.34 | mean signal [10] 227 | log fold change Tl+ flux (R275C/beta2Delta) -0.000996 | log fold change Tl+ flux (R275C/beta4) 0.05
70.6%: viability [1]

c1ccc(-c2ccccn2)nc1
1.38: fold change [6, 13]
10100: cell count [6, 15]
9830: cell count [6, 14]
inactive: fold change [6, 12] 0.97 | z-score [7] 0.54 | log fold change Tl+ flux (F380Y) -0.0156 | log fold change Tl+ flux (F380Y/beta1) -0.0247 | log fold change Tl+ flux (F380Y/beta2Delta) 0.0286 | log fold change Tl+ flux (F380Y/beta4) 0.0375 | log fold change Tl+ flux [8] 0.0137 | log fold change Tl+ flux (R275C) 0.0175 | log fold change Tl+ flux (R275C/beta1) -0.0449 | log fold change Tl+ flux (R275C/beta2Delta) 0.0381 | log fold change Tl+ flux (R275C/beta4) -0.011 | log fold change Tl+ flux (R275C/Slo1WT/beta2) 0.000803

CC12CCC(=O)C=C1CCC1C2CCC2(C)C1CCC2(O)C(=O)CO (stereo unspecified)
inactive: parasite load remaining [1] 47.2% | fluorescence ratio [2] 0.91 | inhibition [3] -4.59% | inhibition [4] 1.18% | fluorescence ratio [5] 0.84 | z-score [9] -0.624 | mean signal [10] 241 | fold change [6, 12] 1.28 | z-score [7] 0.28 | log fold change Tl+ flux (F380Y) -0.0107 | log fold change Tl+ flux (F380Y/beta1) 0.000378 | log fold change Tl+ flux (F380Y/beta2Delta) 0.0311 | log fold change Tl+ flux (F380Y/beta4) 0.00388 | log fold change Tl+ flux [8] 0.0303 | log fold change Tl+ flux (R275C) 0.029 | log fold change Tl+ flux (R275C/beta1) -0.042 | log fold change Tl+ flux (R275C/beta2Delta) -0.0755 | log fold change Tl+ flux (R275C/beta4) -0.0135 | log fold change Tl+ flux (R275C/Slo1WT/beta2) -0.0119
7560: cell count [6, 14]
63.5%: viability [1]
5920: cell count [6, 15]
1.98: fold change [6, 13]

C[C@]12CC3CC(N)(C1)C[C@@](C)(C3)C2
9680 and 10100: cell count [6, 14]
85.8% and 102%: viability [1]
1.34 and 1.17: fold change [6, 13]
10500 and 11600: cell count [6, 15]
inactive: parasite load remaining [1] 113% and 58.5% | fluorescence ratio [2] 1.06 | inhibition [3] 0.4% | inhibition [4] -0.87% | fluorescence ratio [5] 0.95 | fold change [6, 12] 0.918 and 0.871 | z-score ([11]; MELAS cybrid survival, CellTiter-Glo 48 h, stronger effect = higher value) -0.593 | z-score [7] -0.375 and -0.275 | log fold change Tl+ flux (F380Y) -0.00548 | log fold change Tl+ flux (F380Y/beta1) -0.0368 | log fold change Tl+ flux (F380Y/beta2Delta) 0.033 | log fold change Tl+ flux (F380Y/beta4) 0.0342 | log fold change Tl+ flux [8] -0.0162 | log fold change Tl+ flux (R275C) 0.0086 | log fold change Tl+ flux (R275C/beta1) -0.0112 | log fold change Tl+ flux (R275C/beta2Delta) -0.0288 | log fold change Tl+ flux (R275C/beta4) -0.00234 | log fold change Tl+ flux (R275C/Slo1WT/beta2) -0.0124
-0.282: z-score ([11]; Rieske KO mouse fibroblast survival, CellTiter-Glo 72 h)
